Laboratory results: PubChem BioAssay (NCATS)
Results filed as inconclusive are left out. Calls of active or inactive are those of the source. Calls follow the shape of the dose curve; as a rule, active = well fitted inhibition curve with a large enough effect; inconclusive = small, poorly fitted or top-dose-only effect; inactive = no such curve, though single readings can be large or run the other way.
% is scaled to controls: 0 for no effect and ±100 for the full control effect; potency is read from the fitted curve at half-maximal effect.

Assay: HTS Assay for Allosteric Antagonists of the Human D2 Dopamine Receptor: Hit Validation in HTRF (AID 624455);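 also: stable D1 dopamine receptor cell line scored for blocking the D1 response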
Settings: Cells stably expressing D1 dopamine receptor, inhibition mode; series mostly up to 46.1 µM; activity, negative = inhibition: at the top concentration
In short: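 First, antagonism was screened by calcium flux in a force-coupled, inducible Hek293 Trex D2 line challenged with EC80 dopamine. Hits then went into an HTRF assay in cells stably expressing D1, testing inhibition of the D1 response.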
In the case of `CC(C)(Oc1ccc(CCNC(=O)c2ccc(Cl)cc2)cc1)C(=O)O`, the “activity, negative = inhibition” value was -6.31% (inactive).
In the case of `CCN(CC)CCNC(=O)c1cc(S(C)(=O)=O)ccc1OC`, the “activity, negative = inhibition” value was 2.45% (inactive).
With `NC/C=C/C(=O)O` the “activity, negative = inhibition” value was -4.45% (inactive).
For `CC(=O)OCC1=C(C(=O)O)N2C(=O)[C@@H](NC(=O)Cc3cccs3)[C@H]2SC1`, the “activity, negative = inhibition” value was -4.82% (inactive).
With `CNCCC(Oc1ccccc1OC)c1ccccc1` (stereo unspecified) the “activity, negative = inhibition” value was 8.13% (inactive).
With `NC(=O)c1ncn([C@@H]2O[C@H](CO)[C@@H](O)[C@H]2O)c1O` the “activity, negative = inhibition” value was -0.967% (inactive).
With `CC(=O)Oc1cc(C(C)C)c(OCCN(C)C)cc1C` the “activity, negative = inhibition” value was 9.06% (inactive).
With `CCCN(CCC)CCc1cccc2c1CC(=O)N2` the “activity, negative = inhibition” value was -11.3% (inactive).
In the case of `O=C(CCNNC(=O)c1ccncc1)NCc1ccccc1`, the “activity, negative = inhibition” value was 1.46% (inactive).
For `CCn1ccnc1CC1COc2ccccc2O1` (stereo unspecified), the “activity, negative = inhibition” value was 5.86% (inactive).
For `CC(=O)[C@]1(O)Cc2c(O)c3c(c(O)c2[C@@H](O[C@H]2C[C@H](N)[C@H](O)[C@H](C)O2)C1)C(=O)c1ccccc1C3=O`, the “activity, negative = inhibition” value was 6.66% (inactive).
In the case of `Cc1ccc(Cl)c(Nc2ccccc2C(=O)O)c1Cl`, the “activity, negative = inhibition” value was 4.13% (inactive).
For `CCN(CC)CCNC(=O)c1ccc(NC(C)=O)cc1`, the “activity, negative = inhibition” value was -3.09% (inactive).
In the case of `CN(C)C(=O)Oc1cccc([N+](C)(C)C)c1`, the “activity, negative = inhibition” value was 4.65% (inactive).
For `CN(C)CC/C=C1\c2ccccc2COc2ccccc21`, the “activity, negative = inhibition” value was 4.66% (inactive).
For `CN1C(=O)CC[C@H]1c1cccnc1`, the “activity, negative = inhibition” value was -0.826% (inactive).
In the case of `COCCc1ccc(OCC(O)CNC(C)C)cc1` (stereo unspecified), the “activity, negative = inhibition” value was 1.46% (inactive).
With `CCO/C([O-])=N/c1c[n+](N2CCOCC2)no1` the “activity, negative = inhibition” value was -100% (inactive).
With `O=C(O)CN(CCN(CC(=O)O)CC(=O)O)CCN(CC(=O)O)CC(=O)O` the “activity, negative = inhibition” value was -2.22% (inactive).
With `C[N+](C)(C)CCCCCCCCCC[N+](C)(C)C` the “activity, negative = inhibition” value was -3.28% (inactive).
For `CC(C)[N+](C)(CCOC(=O)C1c2ccccc2Oc2ccccc21)C(C)C`, the “activity, negative = inhibition” value was -4.34% (inactive).
In the case of `CCOC(=O)C1=C(C)NC(C)=C(C(=O)OC)C1c1cccc([N+](=O)[O-])c1` (stereo unspecified), the “activity, negative = inhibition” value was 8.16% (inactive).
With `CC(C)(C)c1ccc(C(=O)CCCN2CCC(OC(c3ccccc3)c3ccccc3)CC2)cc1` the “activity, negative = inhibition” value was 14.2% (inactive).
In the case of `CCOC(=O)c1cnc2c(cnn2CC)c1NN=C(C)C`, the “activity, negative = inhibition” value was 3.55% (inactive).
In the case of `C[C@]12CCC(=O)C=C1CC[C@@H]1[C@@H]2CC[C@@]2(C)[C@H]1CC[C@]2(O)C(=O)CO`, the “activity, negative = inhibition” value was -4.19% (inactive).
With `CN1CCN(C2=Nc3ccccc3Oc3ccc(Cl)cc32)CC1` the “activity, negative = inhibition” value was 8.34% (inactive).
With `C[N+](C)(C)CCOC(=O)CCC(=O)OCC[N+](C)(C)C` the “activity, negative = inhibition” value was -4.06% (inactive).
For `CNC1(C)C2CCC(C2)C1(C)C` (stereo unspecified), the “activity, negative = inhibition” value was 13.9% (inactive).
With `C[N+](C)(C)CCOC(N)=O` the “activity, negative = inhibition” value was -4.71% (inactive).
In the case of `CCN1CCC[C@H]1CNC(=O)c1c(O)c(Cl)cc(Cl)c1OC`, the “activity, negative = inhibition” value was -3.66% (inactive).
In the case of `CO[C@@]1(NC(=O)CSCC#N)C(=O)N2C(C(=O)O)=C(CSc3nnnn3C)CS[C@@H]21`, the “activity, negative = inhibition” value was 0.165% (inactive).
For `CCN1CCc2nc(N)oc2CC1`, the “activity, negative = inhibition” value was -28.6% (inactive).
In the case of `NCCCNCCSP(=O)(O)O`, the “activity, negative = inhibition” value was -5.78% (inactive).
In the case of `Brc1c(NC2=NCCN2)ccc2nccnc12`, the “activity, negative = inhibition” value was -14.2% (inactive).
In the case of `CN1CCN(CC(=O)N2c3ccccc3C(=O)Nc3cccnc32)CC1`, the Potency was 3.66 µM (active).
With `Cc1ccc(=O)n(-c2ccccc2)c1` the “activity, negative = inhibition” value was -4.03% (inactive).
